CYP2C9 inhib: blocks human cytochrome P450 2C9; P11712; CYP2C9 Supersomes, luciferin-H conversion, luminescence; inhibition, % at 5 µM; 96,000 tested, 20% active;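 active = blocking of liver enzyme CYP2C9 beyond about 50% at 5 µM, limit read from the data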
CYP2C19 act: activators of human cytochrome P450 2C19 | 96,000 tested, under 10 active | AID 1025 | recombinant CYP2C19, luciferin-H EGE luminescence; active compounds read high; 0 = fully inhibited enzyme, 1 = untreated enzyme | activation factor at 5 µM | P33261;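 active = activation factor of at least 2 at 5 µM in the primary screen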;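 note: 0 = wells with 2.5 mM tranylcypromine and 1 = vehicle-only wells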
Target sequence (P33261 whole entry, looked up): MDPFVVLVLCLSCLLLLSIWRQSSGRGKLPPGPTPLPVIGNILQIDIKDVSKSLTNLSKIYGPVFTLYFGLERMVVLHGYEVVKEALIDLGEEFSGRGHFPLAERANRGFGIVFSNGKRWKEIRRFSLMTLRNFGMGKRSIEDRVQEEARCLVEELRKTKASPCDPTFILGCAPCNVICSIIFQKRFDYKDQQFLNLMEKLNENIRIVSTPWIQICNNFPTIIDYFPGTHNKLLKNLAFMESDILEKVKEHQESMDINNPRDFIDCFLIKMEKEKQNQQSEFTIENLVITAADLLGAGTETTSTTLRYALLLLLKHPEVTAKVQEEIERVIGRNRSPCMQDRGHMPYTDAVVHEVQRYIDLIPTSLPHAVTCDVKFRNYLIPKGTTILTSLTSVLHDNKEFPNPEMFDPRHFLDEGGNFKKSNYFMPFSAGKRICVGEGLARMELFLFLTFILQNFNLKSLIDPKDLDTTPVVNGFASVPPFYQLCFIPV
sEH inhibitor: inhibitors of human soluble epoxide hydrolase. AID 707. P34913. 91,000 tested, 0.34% active. inhibition, % at 2 µM. recombinant human sEH enzymatic activity assay; in the data active = inhibition above about 80%
CYP2C9 act: increases human cytochrome P450 2C9 activity; activation factor at 5 µM; P11712; 96,000 tested, 1.4% active; recombinant CYP2C9, luciferin-H conversion, luminescence; active compounds read high; factor 1 = untreated enzyme, 0 = blocked; AID 1024;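 active = activation factor of 2 or more for CYP2C9 at a 5 µM dose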;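 note: 0 = sulfaphenazole-blocked wells and 1 = vehicle-only wells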
CYP2C19 inh: human CYP2C19 inhibition. AID 778. CYP2C19 Supersomes, luciferin-H EGE luminescence, 30 min. 96,000 tested, 21% active. inhibition, % at 5 µM. P33261;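 active = CYP2C19 inhibition above a set limit at 5 µM in the primary screen, cut at about 50% in these data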;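 note: plate controls were negative control wells for no effect and 2.5 mM tranylcypromine positive control for full effect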
sEH activator: soluble epoxide hydrolase (human) activation. P34913. purified human sEH enzymatic activity, activator screen. activation, % at 2 µM. 91,000 tested, 0.04% active. AID 717; in the data active = activation above about 37%
Starred values were filed as active, the others as inactive; x = no result shown. A selection: hits, their analogues and other compounds. The true share with any hit is near 27%.

SMILES | CYP2C9 inhib | CYP2C19 act | sEH inhibitor | CYP2C9 act | CYP2C19 inh | sEH activator
COC(=O)CCC(=O)Nc1ccc(Cl)c(Cl)c1 | 2 | 0.7 | -14 | 1 | 28 | 14
CC(C(=O)NC1CCCC1)N(C(=O)c1ccc(-c2ccccc2)[nH]1)c1ccccc1F (stereo unspecified) | 61* | 0.3 | 21 | 0.4 | 70* | -19
CCCn1nnc(NC(=O)C(C)Oc2ccc(Cl)cc2Cl)n1 (stereo unspecified) | 21 | 0.7 | 11 | 0.8 | 26 | -11
Cc1nc(NC(=O)c2ccccc2)sc1-c1csc(Nc2ccc(Cl)cc2)n1 | -19 | 0.6 | 34 | 1.2 | 45 | -35
O=C(NN1C(=O)c2ccccc2NC1c1ccccc1OCc1ccccc1)c1ccncc1 (stereo unspecified) | 33 | 0.5 | -8 | 0.7 | 49 | 9
COc1cccc(OC)c1C(=O)N1CCN(Cc2ccncc2)CC1 | 63* | 0.2 | -3 | 0.4 | 78* | 1
N#Cc1ccccc1CSc1nc(O)cc(=O)[nH]1 | -10 | 1 | -5 | 1.1 | 0 | 2
O=C(Nc1ccn(C2CC(OC(=O)c3ccccc3)C(CO)O2)c(=O)n1)c1ccccc1 (stereo unspecified) | 2 | 1.1 | -2 | 1 | -8 | 5
O=c1c2c3c(sc2ncn1Cc1ccc(F)cc1)CCC3 | 78* | 0.2 | -10 | 0.2 | 81* | 12
Cc1ccsc1/C=N/NC(=O)c1c[nH]c2ccccc12 | 24 | 0.7 | 7 | 0.8 | 31 | -6
CCOc1ccc(NC(=O)CCNS(=O)(=O)c2cccs2)cc1 | -46 | 0.3 | -16 | 1.5 | 66* | 16
Oc1cccc(-c2nc3c4c(ncn3n2)-c2ccccc2CC42CCCC2)c1 | 23 | 1 | -5 | 0.8 | -2 | 7
CC1=C(C(N)=O)C(c2cccc(O)c2)n2nc(CCCO)nc2N1 (stereo unspecified) | -8 | 1.2 | 5 | 1.1 | -17 | -6
Cc1ccc(S(=O)(=O)c2c(C)nn(C(C)(C)C)c2OC(=O)c2ccco2)cc1 | 86* | 0 | -5 | 0.1 | 99* | 5
COc1ccccc1NS(=O)(=O)c1ccc(C)c(C(=O)NCC2CCCO2)c1 (stereo unspecified) | -58 | 0.6 | x | 1.6 | 42 | x
CCOC(=O)C(Sc1cc(C)nc(N)n1)C(C)=O (stereo unspecified) | 3 | 1.1 | -2 | 1 | -8 | -3
Cn1c(-c2ccccc2)cc(=O)c2ccccc21 | 3 | 0.8 | -7 | 1 | 23 | 10
c1coc(-c2nnc3sc(-c4cccs4)nn23)c1 | 45 | 0.4 | x | 0.5 | 64* | x
CCOC(=O)c1c(-c2ccc(F)cc2)cn2ccccc12 | 5 | 0.8 | -20 | 1 | 21 | 19
Cc1nc2ccccc2nc1CSc1nncs1 | x | x | 3 | x | x | -2
C=CCOc1c2ccc(C(=O)NCc3ccc(C)cc3)cc2nn1C | -5 | 0.9 | 22 | 1.1 | 13 | -22
Cc1c(C(=O)O)c(=S)sn1CCOc1ccccc1 | 0 | 1 | 0 | 1 | 1 | 3
CSc1nnc(C)c(/C=C/Nc2ccc(Cl)cc2)n1 | 57* | 0.7 | 10 | 0.4 | 30 | -8
CCOC(=O)c1nnn(CC(=O)Nc2cccc(Cl)c2C)c1C(=O)OCC | 67* | 0.1 | -8 | 0.3 | 94* | 8
CCCNC(=O)NC(=O)CSc1ccc2c(c1)OCCO2 | 3 | 0.2 | 6 | 1 | 76* | -7
SMILES | CYP2C9 inhib | CYP2C19 act | sEH inhibitor | CYP2C9 act | CYP2C19 inh | sEH activator
CCOc1ccccc1CNC(=O)CCN1C(=O)COc2ccccc21 | -86 | 0.3 | 0 | 1.9 | 75* | 0
Cc1cc[n+](-c2nc([O-])sc2/C=N/Nc2ccc([N+](=O)[O-])cc2)cc1 | 22 | 0.8 | 4 | 0.8 | 19 | -1
COc1ccc(S(=O)(=O)N2CCN(c3c(C)cccc3C)CC2)cc1OC | 94* | 0 | 7 | 0.1 | 99* | -8
COc1cc2c(cc1OC)C1(Nc3c-2c(-c2ccccc2)nn3-c2ccccc2)C(=O)Nc2ccccc21 (stereo unspecified) | 60* | 1 | -6 | 0.4 | 3 | 3
O=C(c1ccccc1)N1CCCOC1c1ccccc1 (stereo unspecified) | -15 | 1.1 | -9 | 1.1 | -7 | 9
CCn1c(SCC(=O)Nc2cc(F)ccc2C)nnc1-c1ccccc1O | 81* | 0.1 | 0 | 0.2 | 95* | 5
O=C(C1CC1)N1CCc2cc(Br)cc(S(=O)(=O)N3CCOCC3)c21 | 72* | 0.6 | 5 | 0.3 | 35 | -4
Cc1ccc2nc(SCc3nc4c(cnn4-c4ccccc4)c(=O)[nH]3)[nH]c2c1 | 8 | 1 | -3 | 0.9 | 0 | 4
CCC(C)NC(=O)CS(=O)Cc1nc(-c2ccccc2C)oc1C (stereo unspecified) | 8 | 0.9 | 0 | 0.9 | 8 | -1
CCOC(=O)CSc1ccc2nnc(-c3ccccc3)n2n1 | 24 | 1 | x | 0.8 | -2 | x
